Hit rate of the full screen: of about 290,000 compounds, about 3,500 (1.2%) were called active.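 The calls were made as follows: active = inhibition above the campaign mean inhibition over all tested compounds plus 3 SD (cut at about 28% in these data); inactive = the rest.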 Only a selection was taken, and actives are over-represented in it overall.

For this experiment, the system named is M18 aspartyl aminopeptidase (Plasmodium falciparum 3D7). Kind of experiment: inhibition of P. falciparum M18 aminopeptidase – biochemical, QFRET, recombinant enzyme, primary screen (AID 1822).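 Also: 0% = plate median of test compound wells and 100% = 2 mM ZnCl2.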 The conditions noted are these: recombinant PfM18AAP, H-Glu-NHMec fluorogenic cleavage; at 7.35 µM; active compounds read high.
Regarding `Cc1ccc(S(=O)(=O)N2CCCC(C(=O)N3CCN(C)CC3)C2)cc1` (configuration not stated), the inhibition was -0.92% (inactive).

For `Oc1ccc(N2CCN(C(=S)NCc3ccccc3)CC2)cc1`, the inhibition is 36.6% (active). For `CC(=O)c1ccc(NC(=O)CCNS(=O)(=O)c2cc(Br)cnc2N)cc1` the value was -3.06% (inactive). Turning to `CC1CC2=C(CC1/C=N/NC(N)=S)C(C)(C)CCC2` (configuration not stated), the inhibition was 30.5% (active). With `CCC(CC)c1nnc(NC(=O)/C=C/c2ccco2)s1`, the inhibition is 2.71% (inactive). For the compound `CCN(c1cccc(C)c1)S(=O)(=O)c1ccc(-c2coc(C)n2)cc1`, the inhibition is -0.79% (inactive). Consider `O=c1c2ccccc2ncn1/N=C/c1ccccc1`, for which the inhibition is 1.08% (inactive).

Turning to `COc1cccc(NC(=O)Nc2nnc(N3CCCCC3C)s2)c1` (configuration not stated), the inhibition is 0.21% (inactive). The value for `COC(=O)c1c(NC(=O)C2CC(C)=C(C)CC2C(=O)O)sc2c1CCCCC2` (configuration not stated) was -0.05% (inactive). For `COc1ccc(C2C3=C(CCCC3=O)N(CC(=O)O)C3=C2C(=O)CCC3)cc1` the value was 5.23% (inactive); for `CN(Cc1ccccc1)C(=O)CSc1nc2ccccc2[nH]1`, 7.79% (inactive). The value for `CNc1nnc(-c2ccco2)s1` was -6.9% (inactive). Turning to `Cc1ccc(-n2c(C)nnc2SCC(=O)NC2CC2)cc1`, the inhibition is 6.7% (inactive). For `CCn1c(SCC(=O)Nc2ccc(Br)cc2)nc2sc3c(c2c1=O)CCN(C)C3` the value was 7.65% (inactive); for `O=C(NC(=S)Nc1ccc(Cl)c(C(=O)O)c1)c1cncc(Br)c1`, 15.9% (inactive); for `O=C(Cc1ccccc1)Nc1c(C(=O)N2CCCCCC2)cnn1-c1ccccc1`, 5.1% (inactive). Regarding `COc1cccc(/C=N/Nc2ncc(C(F)(F)F)cc2Cl)c1O`, the inhibition is 12.8% (inactive). The value for `O=C(CN1CCN(c2ccccc2)CC1)Nc1ccc(F)cc1` was -1.61% (inactive); that for `Cc1ccc(S(=O)(=O)N/N=C\c2cc3c(cc2[N+](=O)[O-])OCO3)cc1` was 51.5% (active). For the compound `COc1cccc(N(C(=O)CNC(=O)c2ccco2)C(C(=O)NC2CCCCC2)c2cccnc2)c1` (configuration not stated), the inhibition is 9.7% (inactive). As for `Cc1cc(C)c([N+](=O)[O-])cc1-c1ccc(/C=N/NC(=O)c2nonc2N)o1`, the inhibition was 4.59% (inactive). The value for `C/C(=N\NC(=O)c1ccccc1F)c1ccccn1` was -8.33% (inactive).

Consider `COc1cccc(C2Nc3cccc4cccc(c34)N2)c1`, for which the inhibition was -7.19% (inactive). In the case of `Cc1ccc(OCC(=O)Nc2ccc(NC(=O)c3cccs3)cc2)c(C)c1`, the inhibition was 2.4% (inactive). For the compound `Cc1cc(F)ccc1N1CCC(N2CCN(C)C(CCO)C2)CC1` (configuration not stated), the inhibition is -5.24% (inactive). For `CCC(C)(C)NC(=O)C(c1ccc(O)cc1)N(Cc1ccco1)C(=O)CCC(=O)Nc1ccccn1` (configuration not stated) the value was -14.9% (inactive). For `O=c1nc(N/N=C/c2ccco2)cn[nH]1` the value was 52.8% (active). In the case of `ClC1(Cl)CC1CSc1ncn[nH]1` (configuration not stated), the inhibition is 34.4% (active).

With `CSCCC(NS(=O)(=O)c1ccc(C)cc1)C(=O)N1CCCC1` (configuration not stated), the inhibition was -2.59% (inactive). For `Cn1c(SCC(=O)N/N=C/c2ccc(O)c(O)c2)nc2ccccc21` the value was 61.1% (active); for `Cc1ccc(N(C(=O)c2snc(C(N)=O)c2N)C(C(=O)NCC2CCCO2)c2c[nH]c3ccccc23)cc1` (configuration not stated), 2.71% (inactive). For `O=C(Nc1ccccc1)Nc1nc2ccccc2s1`, the inhibition was -14.5% (inactive). For `CCn1c(SCC(=O)N/N=C/c2ccncc2)nc2ccccc21` the value was -5.49% (inactive); for `Cc1onc(C(=O)NN)c1-c1csc(COc2ccccc2)n1`, -8.62% (inactive); for `O=C(c1ccccc1F)N1CCN(S(=O)(=O)c2ccc(Br)cc2)CC1`, 1.79% (inactive). Take `N#Cc1ccc(C(c2ccc(C#N)cc2)n2cncn2)cc1`: the inhibition is 51.3% (active). The value for `Oc1ccc(Br)cc1/C=N/Nc1ccccn1` was 15.5% (inactive). The value for `CC(=O)N1CCN(CC(c2ccccc2)c2ccccc2)CC1` was -8.35% (inactive); that for `CN(C)c1ccc(C(CC(=O)O)C(=O)O)cc1` (configuration not stated) was 33.2% (active); that for `COC(=O)c1ccc(OC(=O)c2cnccn2)cc1` was 5.19% (inactive). For the compound `Nc1nnn(CC(=O)N/N=C/c2ccc(O)cc2)n1`, the inhibition is 7.09% (inactive).

For the compound `O=C(O)c1cccc(N2C(=O)Nc3ccccc3N2O)c1`, the inhibition was -0.41% (inactive).

Turning to `CN(C)/C=C1/C(=O)Nc2ccccc21`, the inhibition was 7.19% (inactive).

Take `Cc1ccc(N2C(=O)C3C4C=CC(CC4)C3C2=O)cc1Br` (configuration not stated): the inhibition is -1.4% (inactive). For `CCC(C)C(=O)Nc1ccccc1N1CCN(c2ccc(F)cc2)CC1` (configuration not stated) the value was 4% (inactive). The value for `O=C(c1cnn(-c2ccc(Cl)cc2)c1)c1ccccc1O` was -0.75% (inactive); that for `Fc1cc(F)c2nc(Nc3nc4c(F)cccc4s3)sc2c1` was -6.75% (inactive). The value for `O=C1CSC(=S)N1/N=C/c1ccc(O)c([N+](=O)[O-])c1` was 39.1% (active); that for `Cc1ccc(Cc2cnc(NC(=O)/C(C#N)=C/c3ccc(-c4cccc([N+](=O)[O-])c4)o3)s2)cc1` was 1.04% (inactive).

`CSc1nccc(NC(=O)c2ccc(C(C)(C)C)cc2)n1`: the inhibition is -0.09% (inactive). For `Cc1cc(NC(=O)CSc2nnc(Nc3ccccc3F)s2)no1`, the inhibition was -12.2% (inactive). The value for `COc1cccc(NC(=O)N2CCC(NC(=O)C(Cc3cccc(C)c3)NC(C)=O)CC2)c1` (configuration not stated) was -1.52% (inactive). For `NS(=O)(=O)c1ccc(CCNC(=O)c2nc(CS(=O)(=O)c3ccc(Cl)cc3)no2)cc1`, the inhibition is -4.83% (inactive). For `O=C(Nc1cccc([N+](=O)[O-])c1)Nn1cnnc1` the value was 77.4% (active); for `CC(C)NC(=O)C(=O)N/N=C/c1ccco1`, -9.66% (inactive). For `CC(=O)c1cccc(NC(=O)C2COc3ccccc3O2)c1` (configuration not stated) the value was -8.5% (inactive); for `CC(C)c1ccc(NC(=O)[C@@H](NC(=O)N2CC(=O)Nc3ccccc32)C(C)C)cc1`, -1.48% (inactive); for `COc1cc(/C=N/Nc2nc3ccccc3s2)ccc1O`, 4.41% (inactive). In the case of `O=C(NC(=S)N1CCCCC1c1cccnc1)c1ccccc1` (configuration not stated), the inhibition is 4.53% (inactive). For `O=C(c1cnc(Cl)c(Cl)c1)N1CCN(S(=O)(=O)c2ccc(F)cc2)CC1` the value was -8.29% (inactive); for `O=c1c2cc(-c3ccccc3)sc2nc2n1N=C(c1cccs1)CS2`, 6.06% (inactive). Consider `CC(=O)NC(=S)NNC(=O)c1ccc(Br)cc1`, for which the inhibition is 10.7% (inactive). As for `Cc1cc(N2CCOCC2)nc(-c2ccc(Br)cc2)n1`, the inhibition is -2.46% (inactive). For `COc1cccc(/C=N/Nc2ccc(Cl)nn2)c1` the value was 18.6% (inactive); for `CCOC(=O)c1c(N)sc2c1CCCC2=O`, 13.3% (inactive). Consider `O=C(c1ccncc1)c1ccc([N+](=O)[O-])cc1`, for which the inhibition was -0.4% (inactive).

With `CSc1nc2ccccc2c(=O)n1Cc1ccc(F)cc1`, the inhibition is 4.37% (inactive).

For `CC(C)(C)SCCSC1=CC(=O)CC(c2ccccc2)C1` (configuration not stated), the inhibition was -7.92% (inactive). For `Cc1c(C)c2ccc(OCC(=O)N3CCC(C(=O)O)CC3)c(C)c2oc1=O` the value was 3.02% (inactive); for `O=C(O)CC(CC(=O)N1CCOCC1)c1ccccc1` (configuration not stated), -1.93% (inactive). The value for `Cc1cc(=O)[nH]c(S)c1C#N` was 31.9% (active).

Turning to `O=C(Nc1sc2c(c1C(=O)O)CCC2)c1ccccc1F`, the inhibition was -1.52% (inactive).

Regarding `COc1cc(NC(=S)N2CCCC(C)C2)cc(OC)c1OC` (configuration not stated), the inhibition was 16.2% (inactive).

Take `COc1ccc(CNC(=O)c2c[nH]c3c(OC)cc(OC)cc3c2=O)cc1`: the inhibition was 2.86% (inactive). For `CCN(CC)c1ccc2oc(=O)c(C)nc2c1` the value was 55.5% (active). As to `CN(C)S(=O)(=O)c1cccc(NC(=S)NCc2ccc3c(c2)OCO3)c1`, the inhibition was -10.4% (inactive). The value for `CCn1ccnc1CNC(=O)CC1C(=O)NCCN1Cc1ccc(F)cc1Cl` (configuration not stated) was 33.7% (active). On to `CCOc1cc(/C=N/NC(=O)CN2CCCCC2)ccc1O`, for which the inhibition is -2.78% (inactive). Regarding `Cc1c(CC(=O)N2CCN(C(=O)C3COc4ccccc4O3)CC2)c(=O)oc2c(O)c(O)ccc12` (configuration not stated), the inhibition is 56.5% (active). With `CCOC(=O)c1c(-c2ccccc2)oc2ccc(OCC(N)=O)cc12`, the inhibition is 4.97% (inactive). For `Cc1ccc(-c2cc(C(=O)NCc3cn(C)nc3C)c3cc(Br)ccc3n2)cc1`, the inhibition is 0.33% (inactive). For `NS(=O)(=O)c1ccc(NC(=S)N2CCCC2)cc1` the value was 0.47% (inactive). For the compound `O=c1c2ccccc2nc(N/N=C/c2ccccc2)n1O`, the inhibition is 3.06% (inactive). Turning to `CC1CCN(C(=O)C2CCN(S(=O)(=O)N3CCC4(CC3)OCCO4)CC2)CC1`, the inhibition was -6.53% (inactive). For `CC(/C=C/C1(O)C(C)CC(=O)CC1(C)C)OC1OC(CO)C(O)C(O)C1O` (configuration not stated) the value was 49.9% (active). The value for `O=C(CCc1ccccc1)Nc1ncc([N+](=O)[O-])s1` was 4.6% (inactive); that for `COc1cc(CN2CCCN(C)CC2)c([N+](=O)[O-])cc1OC` was 13.4% (inactive); that for `CCn1ccnc1CNC(=O)CC1C(=O)NCCN1CCCc1ccccc1` (configuration not stated) was 7.75% (inactive). The value for `O=S(=O)(c1ccc(NC(=S)NN=C(C2CC2)C2CC2)cc1)N1CCOCC1` was 34.2% (active). Turning to `S=c1[nH]nc2c3c4c(sc3ncn12)CCCC4`, the inhibition was 38.3% (active).

`Cc1ccc(S(=O)(=O)NNC(=O)/C=C/c2cccc(F)c2)cc1`: the inhibition is 12.8% (inactive). `CCOC(=O)c1c(/N=C/C2C(=O)CC(C)(C)CC2=O)sc(C)c1C`: the inhibition is 28.8% (active).

The record behind these values is PubChem BioAssay AID1822 (The Scripps Research Institute Molecular Screening Center, 2009).
